Experimental data taken from PubChem BioAssay (EPA / NIEHS).
Active and inactive are the calls of the source. The calls were made as follows: active = hit-call score of the fitted dose curve at least 0.9, where 1 is the maximum; inactive = score below 0.9.

Assay: ATG_GRE_CIS: Attagene CIS-FACTORIAL HepG2 Assay for human Glucocorticoid Response Elements (GRE) (AID 2282947)
Conditions: HepG2 GRE cis-reporter, Attagene multiplex mRNA; actives raise or lower the signal
Procedure: ATG_CIS is a cell-based, multiplexed-readout assay that uses HepG2, a human liver cell line, with measurements taken at 24 hours after chemical dosing in a 24-well plate.ATG_GRE_CIS is one of 52 assay component(s) measured or calculated from the ATG_CIS assay. It is designed to make measurements of mRNA induction, a form of inducible reporter, as detected with fluorescence intensity signals by Reverse transcription polymerase chain reaction (RT-PCR) and Capillary electrophoresis technology.Data from the assay component ATG_GRE_CIS was analyzed into 1 assay endpoint. This assay endpoint, ATG_GRE_CIS, was analyzed with bidirectional fitting relative to DMSO as the negative control and baseline of activity. Using a type of inducible reporter, measures of mRNA for gain or loss-of-signal activity can be used to understand the reporter gene at the transcription factor-level as they relate to the gene NR3C1. Furthermore, this assay endpoint can be referred to as a primary readout, because this assay has produced multiple assay endpoints where this one serves a reporter gene function. To generalize the intended target to other relatable targets, this assay endpoint is annotated to the nuclear receptor intended target family, where the subfamily is steroidal.
Human liver HepG2 cells are transiently transfected with multiple reporter transcription units (MRTUs) in 6-well plates using FuGene 6 reagent (Roche; 3 ml FuGene/1 mg DNA). The MRTU constructs are regulated by a cis-regulating element (promoter). […] A major difference between the CIS and TRANS system is that in CIS activities of endogenous TFs are measured, whereas the TRANS assay evaluates changes in activities of exogenous, chimeric NR-Gal4 proteins. […] At the end of 24 hour incubation, total RNA was isolated using TriZol reagent (Invitrogen). The isolated RNA is then reverse-transcribed using oligo(dT) primer and Mo-MLV reverse transcriptase (Invitrogen) with DNAse I (Ambion) treatment for 30 min. The one-tenth of the produced cDNA was amplified by PCR using Taq DNA polymerase (Invitrogen) and two reporter sequence-specific primers. The PCR products were fluorescently labeled by primer extension with 6-arboxyfluorescein (6-FAM) 5'-labeled reporter sequence-specific primer (2 min at 95 C, 20 s at 68 C and 10 min at 72 C) and these products were digested with 5U of HpaI (New England Biolabs) for 2h at 37 C. The fragments were purified using Qiaquick PCR columns (Qiagen), analyzed on an ABI 3130xL genetic analyzer (Applied Biosystems) with peak positions identified by using a set of X-rhodamine (ROX)-labeled MapMarker1000 molecular weight standards (BioVentures). The raw capillary electrophoresis data was processed using Attagraph software (Attagene).

outcome, inactive:
CSc1c(Cl)c(Cl)c(Cl)c(Cl)c1Cl, C=COCCOCCOC=C, CCOCCOCCOCC, CC1(C)C2=CCCC(C)(C)[C@]23CC[C@H]1C3, CCCCCCCCC=CCCCCCCCC1=NCCN1CCO, C=C(C)CNCC, CC(=O)Nc1ccc(C(=O)CCl)cc1, Oc1c(Cl)cc(Cl)c(Cl)c1Cc1c(O)c(Cl)cc(Cl)c1Cl, CC(=O)O[C@@H]1CC2CCC1(C)C2(C)C (stereo not given in full), CN(C)C(=O)Nc1ccc(Oc2ccc(Cl)cc2)cc1, BrCc1cccc(Oc2ccccc2)c1, CCN(CCC#N)c1ccc(N=Nc2ccc([N+](=O)[O-])cc2)cc1, FC(F)(F)COCC(F)(F)F, C=C[Si]1(C)O[Si](C)(C=C)O[Si](C)(C=C)O[Si](C)(C=C)O1 (stereo not given), CCCC[O][Al]([O]CCCC)[O]CCCC, N[C@@H](Cc1cc(I)c(Oc2cc(I)c(O)c(I)c2)c(I)c1)C(=O)O, CCCCC1CCC(O)CC1 (stereo not given), COCCOC(=O)c1ccccc1C(=O)OCCOC, CS(=O)(=O)c1ccc(C2=C(c3ccccc3)C(=O)OC2)cc1, O=CCc1ccccc1, CN(C)C(=S)SC(=S)N(C)C, CCOC(=O)c1ccc(N)cc1, CC(O)C1CCCCC1 (stereo not given), COC(=O)c1ccc(C)cc1C1=NC(C)(C(C)C)C(=O)N1 (stereo not given) (tested in a mixture with another compound), O=c1c(O)c(-c2ccc(O)cc2)oc2cc(O)cc(O)c12, O=C1c2ccccc2C(=O)c2c(O)ccc(O)c21, O=C(c1ccccc1)C(O)c1ccccc1 (stereo not given), CC=CC=CCOC(=O)C(C)C, CN(C)CCOc1ccc(/C(=C(/CCCl)c2ccccc2)c2ccccc2)cc1, CC(C=O)Cc1ccc(C(C)(C)C)cc1 (stereo not given), C/C=C(\C)C(=O)OCCc1ccccc1, CC1=C(Br)C(=O)C(Br)=C/C1=C(/c1ccccc1S(=O)(=O)O)c1cc(Br)c(O)c(Br)c1C, OC[C@H]1O[C@@H]2O[C@H]3[C@H](O)[C@@H](O)[C@@H](O[C@H]4[C@H](O)[C@@H](O)[C@@H](O[C@H]5[C@H](O)[C@@H](O)[C@@H](O[C@H]6[C@H](O)[C@@H](O)[C@@H](O[C@H]7[C@H](O)[C@@H](O)[C@@H](O[C@H]8[C@H](O)[C@@H](O)[C@@H](O[C@H]9[C@H](O)[C@@H](O)[C@@H](O[C@H]1[C@H](O)[C@H]2O)O[C@@H]9CO)O[C@@H]8CO)O[C@@H]7CO)O[C@@H]6CO)O[C@@H]5CO)O[C@@H]4CO)O[C@@H]3CO, Clc1ccc(C(c2ccccc2Cl)C(Cl)Cl)cc1 (stereo not given), CCOC(=O)[C@@H](C)Oc1ccc(Oc2nc3ccc(Cl)cc3o2)cc1, C=CCCC(=O)/C=C/C1C(C)=CCCC1(C)C (stereo not given), CCCCOCC, CCCCCCOCCOCCO, O=C1OC(=O)c2c(Br)c(Br)c(Br)c(Br)c21, CC/C=C\CC/C=C/CO
